According to PubChem BioAssay AID1159580 (chemical genetic matrix, 2015):
“And” between values parts separate entries of the source, which are not always exact repeats. Equal values may be shown once. Screen size: about 5,500 compounds; about 2,000 (36%) were called active. About 18% were inconclusive and are not listed. Rule as the data show it: active = normalized growth mostly below about 0.91 (no sharp cut-off); inconclusive = no clear call, values can overlap the other calls; inactive = mostly above about 0.92. The list shows a part of the results.

Test: chemical genetic growth profiling, strain panel (AID 1159580);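 also: tested at 20 µM; growth read once vehicle control cultures reached saturation at 30 °C; 1 = growth at the plate median or of vehicle wells; lower values mean less growth of the strain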
Conditions: S. cerevisiae deletion strains, growth OD

Measured: normalized growth

NC(=O)NO
inactive: locus YAL021C, strain ccr4, hits give low values 1.02 | locus YAL026C, strain drs2, hits give low values 1.03 | locus YAL030W, strain snc1, hits give low values 1 | locus YAL040C, strain CLN3, hits give low values 1.09 | locus YBL061C, strain skt5, hits give low values 1.04 | locus YBR009C, strain hhf1, hits give low values 1.01 | locus YBR021W, strain FUR4, hits give low values 1 | locus YBR023C, strain chs3, hits give low values 1.02 | locus YBR171W, strain sec66, hits give low values 1.02 | locus YBR229C, strain ROT2, hits give low values 0.999 | locus YBR231C, strain swc5, hits give low values 1.01 | locus YBR279W, strain paf1, hits give low values 1.03 | locus YCL011C, strain gbp2, hits give low values 1.02 | locus YCL016C, strain dcc1, hits give low values 1.02 | locus YCL029C, strain bik1, hits give low values 1 | locus YCL061C, strain MRC1, hits give low values 1.01 | locus YCL069W, strain vba3, hits give low values 1.02 | locus YCR088W, strain abp1, hits give low values 1.02 | locus YDL005C, strain med2, hits give low values 1.02 | locus YDL035C, strain GPR1, hits give low values 1.01 | locus YDL040C, strain nat1, hits give low values 1.04 | locus YDL074C, strain BRE1, hits give low values 1.01 | locus YDL101C, strain DUN1, hits give low values 1 | locus YDL134C, strain PPH21, hits give low values 1 | locus YDL185W, strain tfp1, hits give low values 0.994 | locus YDL192W, strain arf1, hits give low values 1.01 | locus YDR001C, strain nth1, hits give low values 1.01 | locus YDR069C, strain doa4, hits give low values 1.02 | locus YDR101C, strain arx1, hits give low values 0.996 | locus YDR137W, strain rgp1, hits give low values 1.04 | locus YDR159W, strain sac3, hits give low values 1.01 | locus YDR162C, strain NBP2, hits give low values 1.01 | locus YDR195W, strain ref2 0.962 | locus YDR297W, strain sur2, hits give low values 1.02 | locus YDR318W, strain mcm21, hits give low values 1 | locus YDR334W, strain swr1, hits give low values 1.01 | locus YDR335W, strain msn5, hits give low values 1.02 | locus YDR363W, strain ESC2, hits give low values 1.01 | locus YDR388W, hits give low values 0.998 | locus YDR392W, strain spt3, hits give low values 1.04 | locus YDR502C, strain sam2, hits give low values 0.989 | locus YEL003W, strain gim4, hits give low values 1.02 | locus YEL037C, strain rad23, hits give low values 1.01 | locus YEL061C, strain CIN8 (second series), hits give low values 1.02 | locus YEL061C, strain CIN8, hits give low values 1 | locus YER002W, strain NOP16, hits give low values 0.998 | locus YER015W, strain faa2, hits give low values 1.01 | locus YER016W, strain bim1, hits give low values 1.01 | locus YER110C, hits give low values 0.997 | locus YER111C, strain swi4, hits give low values 1.03 | locus YER155C, strain BEM2 (second series), hits give low values 1.01 | locus YER155C, strain BEM2, hits give low values 0.998 | locus YER167W, strain BCK2, hits give low values 1 | locus YFR010W, strain ubp6, hits give low values 1.01 | locus YGL078C, strain dbp3, hits give low values 0.999 | locus YGL086W, strain mad1, hits give low values 0.985 | locus YGL167C, strain pmr1, hits give low values 1.02 | locus YGL173C, strain kem1, hits give low values 1.02 | locus YGL227W, strain vid30, hits give low values 1.01 | locus YGL240W, strain doc1, hits give low values 0.983 | locus YGL248W, strain PDE1, hits give low values 1 | locus YGL253W, strain hxk2, hits give low values 1.03 | locus YGR078C, strain PAC10, hits give low values 1 | locus YGR135W, strain pre9, hits give low values 0.997 | locus YGR229C, strain SMI1, hits give low values 0.997 | locus YGR252W, strain gcn5, hits give low values 0.943 | locus YHR013C, strain ard1, hits give low values 1.02 | locus YHR027C, strain rpn1, hits give low values 1.02 | locus YHR030C, strain SLT2, hits give low values 0.989 and 0.962 | locus YHR079C, strain IRE1 (second series), hits give low values 1 | locus YHR079C, strain IRE1, hits give low values 0.981 | locus YHR094C, strain hxt1, hits give low values 0.997 | locus YHR129C, strain ARP1, hits give low values 1 | locus YHR142W, strain chs7, hits give low values 1.04 | locus YHR200W, strain rpn10, hits give low values 0.992 | locus YIL066C, strain RNR3, hits give low values 1.01 | locus YIL073C, strain SPO22, hits give low values 1.03 | locus YIL125W, strain kgd1, hits give low values 0.989 | locus YIR030C, strain dcg1, hits give low values 1.01 | locus YJL092W, strain hpr5, hits give low values 1.02 | locus YJL095W, strain BCK1 (second series), hits give low values 1 | locus YJL095W, strain BCK1, hits give low values 1.01 and 0.965 | locus YJL115W, strain asf1, hits give low values 1.01 | locus YJL129C, strain trk1, hits give low values 1.03 | locus YJL134W, strain LCB3, hits give low values 1 | locus YJL154C, strain vps35, hits give low values 1.03 | locus YJL164C, strain tpk1, hits give low values 1.01 | locus YJL166W, strain qcr8, hits give low values 1.03 | locus YJL168C, strain set2, hits give low values 1 | locus YJL187C, strain SWE1 (second series), hits give low values 1 | locus YJL187C, strain SWE1, hits give low values 1.03 | locus YJR043C, strain POL32, hits give low values 1
